From ChEMBL document CHEMBL1201862, “PubChem BioAssay data set” (2004) come the findings set out here.

In all, about 400,000 compounds went through this assay and about 2,100 (0.53%) were called active. Inconclusive results (about 14%) are left out. The sample holds actives, similar compounds and a random draw of the others, so the mix is not that of the screen. No rule for the calls is given here.

This assay deals with Ataxin-2 (Homo sapiens) (UniProt Q99700). In words: qHTS for Inhibitors of ATXN expression. It is filed as functional. On the technique in general: Quantitative high-throughput screening tests each substance at several concentrations.
Ataxin-2 (Homo sapiens), sequence (Q99700 whole entry): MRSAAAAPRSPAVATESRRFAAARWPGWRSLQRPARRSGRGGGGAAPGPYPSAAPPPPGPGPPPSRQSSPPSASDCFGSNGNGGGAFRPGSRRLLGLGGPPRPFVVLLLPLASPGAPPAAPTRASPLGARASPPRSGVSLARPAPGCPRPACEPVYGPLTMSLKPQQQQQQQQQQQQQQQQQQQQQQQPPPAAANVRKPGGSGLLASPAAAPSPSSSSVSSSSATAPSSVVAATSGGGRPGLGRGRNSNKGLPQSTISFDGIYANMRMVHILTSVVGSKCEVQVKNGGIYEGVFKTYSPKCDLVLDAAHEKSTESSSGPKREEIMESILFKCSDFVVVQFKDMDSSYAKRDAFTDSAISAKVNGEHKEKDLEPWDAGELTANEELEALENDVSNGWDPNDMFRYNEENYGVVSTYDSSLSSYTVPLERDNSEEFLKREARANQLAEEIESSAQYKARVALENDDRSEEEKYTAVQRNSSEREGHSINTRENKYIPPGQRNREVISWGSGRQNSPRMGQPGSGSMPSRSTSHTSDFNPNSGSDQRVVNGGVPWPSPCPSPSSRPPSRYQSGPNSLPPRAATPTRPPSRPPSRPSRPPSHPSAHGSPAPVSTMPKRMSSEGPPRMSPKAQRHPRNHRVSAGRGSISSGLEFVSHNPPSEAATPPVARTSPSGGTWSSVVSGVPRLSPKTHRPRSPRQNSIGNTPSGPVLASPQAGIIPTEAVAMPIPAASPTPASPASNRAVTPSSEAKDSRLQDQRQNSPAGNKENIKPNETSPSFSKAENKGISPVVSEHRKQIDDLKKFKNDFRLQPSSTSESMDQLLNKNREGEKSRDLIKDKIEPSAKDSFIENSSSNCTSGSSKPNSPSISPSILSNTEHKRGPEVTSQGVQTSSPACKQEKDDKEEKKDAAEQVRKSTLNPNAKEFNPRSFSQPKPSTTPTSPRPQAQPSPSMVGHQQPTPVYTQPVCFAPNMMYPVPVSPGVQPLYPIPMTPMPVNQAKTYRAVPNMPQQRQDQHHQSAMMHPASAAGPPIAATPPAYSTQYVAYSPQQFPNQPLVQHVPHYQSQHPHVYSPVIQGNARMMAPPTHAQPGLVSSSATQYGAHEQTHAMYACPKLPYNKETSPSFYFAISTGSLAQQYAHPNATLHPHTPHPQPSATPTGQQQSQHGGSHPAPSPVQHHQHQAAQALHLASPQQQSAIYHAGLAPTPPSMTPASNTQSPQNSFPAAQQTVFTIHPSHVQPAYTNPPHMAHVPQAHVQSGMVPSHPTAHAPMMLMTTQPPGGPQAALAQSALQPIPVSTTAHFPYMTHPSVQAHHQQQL
As to `Cc1nc(SCc2ccccc2)nc2c1CCC2`, the Potency entry is “inactive”.
For `Cc1cc(C(=O)N/N=C/c2cccnc2)c2ccccc2n1` the value was “inactive”; for `COc1ccc(-c2cc3ccc(OC(C)C(=O)O)cc3oc2=O)cc1` (configuration not stated), “inactive”.
For `COc1ccc(NC(=O)CSc2nnc3n2CCCCC3)cc1` the value was “inactive”; for `C[C@@H]1CN([C@H](C)CO)C(=O)c2cccc(NC(=O)Nc3ccc(C(F)(F)F)cc3)c2O[C@H]1CN(C)S(=O)(=O)c1cccs1`, 28.2 µM (active); for `C/C(=N\NC(=O)c1cc2ccccc2cc1O)c1cccs1`, “inactive”.
As for `CC1CCCCC1NC(=O)c1cc2c(=O)n3ccccc3nc2n1C` (configuration not stated), the entry is “inactive”.
Turning to `CCCCn1cc[n+](-c2nc3ccccc3nc2[N-]S(=O)(=O)c2ccc(Cl)cc2)c1`, the Potency result is “inactive”.
As for `COc1cc(N(C(C)=O)c2ccc(O)cc2)c2ncccc2c1`, the entry is “inactive”; as for `CCCCN1CC(c2nc3ccccc3n2CCCCOc2ccc(C)c(C)c2)CC1=O` (configuration not stated), 39.8 µM (active).
For `O=C(O)c1ccc2c(c1)ncn2C1CCCC1`, the Potency result was “inactive”.
As for `O=C(O)c1cc(Sc2ccc(Br)cc2)nc2ccccc12`, the entry is “inactive”; as for `CC[C@@H](C)[C@H](CN[C@H](CNC)C(C)C)NC[C@@H](C)c1ccc(CC(C)C)cc1`, 22.4 µM (active).
As for `COc1ccc(C2CC(c3cccc(Br)c3)=NN2c2ccc(S(N)(=O)=O)cc2)cc1` (configuration not stated), the entry is “inactive”; as for `CCCc1cc(=O)oc2c(CN3CCCC3)c(O)c(Cl)cc12`, “inactive”.
For the compound `Cc1cc(C)nc(Sc2ncnc(N)c2[N+](=O)[O-])n1`, the Potency is 16.8 µM (active).
For `N=C(NOC(=O)c1cnn(-c2ccccc2)c1C(F)(F)F)c1cc(C(F)(F)F)cc(C(F)(F)F)c1`, the Potency entry was “inactive”.
For `COCCN1C=C(C(=O)OC)C(c2ccccc2Cl)C(C(=O)OC)=C1` the value was “inactive”; for `COc1ccc(NC(=O)c2sc3nc(C)c(C(=O)Nc4ccc(C)cc4C)c(-c4ccccc4Cl)c3c2N)cc1`, “inactive”.
With `CNS(=O)(=O)c1ccc2c3c(cccc13)C(=O)N2`, the Potency result was “inactive”.
As to `Cc1ccc(S(=O)(=O)Nc2nc3n(n2)C(c2ccccc2Cl)C=C(c2ccccc2)N3)cc1` (configuration not stated), the Potency entry was “inactive”.
As for `Cc1cc(C)c2c(N)c(C(=O)NN3CC(=O)N(c4cccc(Cl)c4)CC3=O)sc2n1`, the entry is “inactive”.
For `COc1cc2c(cc1OC)C(c1ccccc1)N(C(=O)CCl)CC2` (configuration not stated) the value was 25.1 µM (active).
Regarding `O=C(CC1Sc2ccccc2NC1=O)OCc1cc(=O)oc2cc(O)ccc12` (configuration not stated), the Potency entry is “inactive”.
As for `COc1ccc(-n2c(=O)/c(=C\c3cccs3)s/c2=C(/C#N)C(=O)N2CCN(C)CC2)cc1`, the Potency result was “inactive”.
As for `COc1cc(NC(=O)c2oc3ccccc3c2C)ccc1NC(=O)c1ccco1`, the entry is “inactive”; as for `CCn1cc(CN2CCCC(CNS(=O)(=O)c3cccc4cccnc34)C2)cn1` (configuration not stated), 3.16 µM (active).
For `COCCCn1c(=N)c(C(=O)NCc2ccco2)cc2c(=O)n3ccccc3nc21` the value was “inactive”; for `COc1ccc(C(=O)Cn2c(C(C)=O)nc3ccccc32)cc1`, 33.6 µM (active).
As for `CC(=O)n1c(/C=N/c2ccccc2)c(O)c2ccccc21`, the entry is “inactive”; as for `Cc1ccc(S(=O)(=O)Nc2cccc(N(C)S(C)(=O)=O)c2)cc1[N+](=O)[O-]`, “inactive”.
Regarding `NNC(=O)C1CC1(c1ccccc1)c1ccccc1` (configuration not stated), the Potency result is “inactive”.
For `COc1ccc(-c2cc(C(F)(F)F)n3ncc(C(=O)N4CCc5ccccc5C4)c3n2)cc1` the value was “inactive”.
For `O=C(Nc1cccc(-c2csc(Nc3ccc(Cl)cc3)n2)c1)c1cc([N+](=O)[O-])cc(C(F)(F)F)c1` the value was 35.5 µM (active); for `CCC1(C)Cc2ccccc2-c2ncnc(O)c21` (configuration not stated), “inactive”.
Turning to `OC(C#CCN1CCCC1)(c1ccccc1)c1cccnc1` (configuration not stated), the Potency entry was “inactive”.
For `COc1cccc(-c2ccc3c(N)c(C(=O)Nc4cc(C(F)(F)F)ccc4OC)sc3n2)c1` the value was “inactive”; for `Cc1ccc(-c2nnc(Nc3ccc4c(c3)OCO4)c3ccccc23)cc1S(=O)(=O)NC(C)C`, “inactive”.
For the compound `C=C1[C@@H](O)[C@H](CC(C)C)N(Cc2ccccc2Br)S1(=O)=O`, the Potency is 28.2 µM (active).
For `CN=C(S)Nc1ccc(OCc2ccccc2)cc1` the value was “inactive”; for `CC(=O)Nc1ccc(NC(=O)COC(=O)c2ccccn2)cc1`, “inactive”.
For `Cc1ccc(C)c(Nc2nc3nonc3nc2Nc2cccc(C)c2C)c1` the value was 10 µM (active); for `O=C(NCCc1ccc(F)cc1)c1cccc2c1C(=O)c1ccc(N3CCC(Cc4ccccc4)CC3)cc1S2(=O)=O`, “inactive”; for `CCCn1c(=O)n(CC(=O)NCC2CCCO2)c(=O)c2c3c(sc21)COC(C)(C)C3` (configuration not stated), “inactive”.
Consider `NNc1nc2cccnc2n(CCNc2ncc(C(F)(F)F)cc2Cl)c1=O`, for which the Potency entry was “inactive”.
As for `COc1ccccc1NC(=O)CCC(=O)OC(C)C(=O)c1ccccc1` (configuration not stated), the entry is “inactive”; as for `CCCCC(C(=O)NC(C)c1ccccc1)C(=O)NC(C)c1ccccc1` (configuration not stated), “inactive”; as for `O=c1oc(-c2ccccc2)cc(Cl)c1Cl`, 29.9 µM (active).
As for `Cc1c(C)c2cc3c(c(C)c2oc1=O)OCN(CCc1ccc(F)cc1)C3`, the entry is “inactive”; as for `COc1ccc(C2C3=C(CCCC3=O)N(CC(=O)O)C3=C2C(=O)CCC3)cc1`, “inactive”; as for `N#CC1=C(c2ccccc2)/C(=C/c2ccccc2)OC1=O`, 22.4 µM (active).
As for `COc1cc(Cn2c(N)c(C#N)c3nc4ccccc4nc32)cc(OC)c1`, the entry is “inactive”; as for `CCOC(=O)C(C(=O)c1ccccc1)C(c1ccccc1)c1nccc2ccccc12` (configuration not stated), “inactive”; as for `COc1ccc(C(C)NCCC(c2ccc(OC(C)C)cc2)c2ccccc2OC)cc1` (configuration not stated), 39.8 µM (active).
As to `Cc1cccc(C2C=C(c3ccc(C)c(C)c3)Nc3nnnn32)c1` (configuration not stated), the Potency entry is “inactive”.
For `Cc1ccc(Cn2c(=N)c(C(=O)NCC3CCCO3)cc3c(=O)n4cccc(C)c4nc32)cc1` (configuration not stated) the value was “inactive”; for `O=C(Nc1nnc(-c2ccc3c(c2)CCCC3)o1)c1ccccc1`, 39.8 µM (active); for `CCCn1c(=N)c(C(=O)NCC2CCCO2)cc2c(=O)n3cc(C)ccc3nc21` (configuration not stated), “inactive”.
Regarding `CCN(CC)c1cc(C)c2cc(NC(=O)c3ccc(Br)o3)ccc2n1`, the Potency was 35.5 µM (active).
For `CCCC(=O)Nc1nn(CCC)c2nc3ccccc3cc12` the value was “inactive”; for `CC1Nc2ccccc2C(=O)N1NS(C)(=O)=O` (configuration not stated), “inactive”; for `COc1cc2c3nnc(-c4ccc(F)cc4)c-3cn(Cc3cccc(F)c3)c2cc1OC`, “inactive”.
As for `C/C(=N\Nc1ccc([N+](=O)[O-])cc1)c1ccco1`, the entry is “inactive”; as for `CC(C)=CCC[C@H](C)C[C@@H]1Cc2nc(S)nc(O)c2[C@@H](c2ccc(F)cc2)O1`, 28.2 µM (active); as for `O=C1C2C(c3ccccc3)CC=CC2[C@H](c2ccc(C(F)(F)F)cc2)N1Cc1ccccc1` (some centres not stated), 15.8 µM (active).
As for `COc1ccc(N2C(=O)CC(Sc3nc[nH]n3)C2=O)c(OC)c1` (configuration not stated), the figure is 28.2 µM (active); as for `Cc1ccc(O)c(NN=C2C(=O)CC(C)(C)CC2=O)c1`, 20 µM (active); as for `CC(O)CNc1nc(NCc2ccccc2)c2cnn(C)c2n1` (configuration not stated), “inactive”.
Consider `Cc1sc(N)c(C(=O)c2ccccc2)c1C`, for which the Potency entry was “inactive”.
Turning to `CC1(Cc2cc(Cl)ccc2C(F)(F)F)C(=O)Nc2ccc(-c3ccc(F)c(Cl)c3)cc21` (configuration not stated), the Potency was 28.2 µM (active).
Regarding `O=[N+]([O-])c1ccc(-c2csc(N3CCCCCC3)n2)cc1`, the Potency entry was “inactive”.
As for `Cc1cccc2c3nc4ccccc4nc3n(C)c12`, the entry is “inactive”; as for `C=CCOc1ccccc1CN(C(=O)CCl)c1ccc2c(c1)OCO2`, 39.8 µM (active).
In the case of `COc1ccccc1NC(=O)c1sc2nc(Cc3ccccc3)cc(C(F)(F)F)c2c1N`, the Potency result is “inactive”.
Consider `Cc1ccc(NC(=O)N(CCC#N)Cc2ccccc2)cc1`, for which the Potency result was “inactive”.
`COC(=O)c1ccc(NC(=O)c2c(NCc3ccc(C)o3)sc3c2CCCC3)cc1`: the Potency was 35.5 µM (active).
As for `CN(C1=NS(=O)(=O)c2ccccc21)c1ccc(OC(=O)c2ccncc2)cc1`, the entry is “inactive”; as for `Cc1ccc(O)c(C(=O)CC(=O)c2ccccc2Cl)c1`, “inactive”.
`Cc1occc1C(=O)NNC(=O)Nc1ccc(Cl)c(Cl)c1`: the Potency result is “inactive”.
For `Cc1ccc(N2C(=O)c3cccc4c(N5CCN(C)CC5)ccc(c34)C2=O)c2cccnc12`, the Potency entry was “inactive”.
Regarding `COc1cccc(NC=C2C(=O)CCCC2=O)c1`, the Potency entry is “inactive”.
As for `COc1cccc(-c2ccc3c(N)c(C(=O)c4ccc(F)cc4)sc3n2)c1`, the entry is “inactive”.
Take `Cc1ccc(COc2ccsc2C(=O)NN)cc1`: the Potency entry is “inactive”.
For `COc1cc(-c2oc3ccc(C)cc3c(=O)c2O)cc(OC)c1OC` the value was “inactive”; for `CCN1CCN(c2cc(C)c3cc(NC(S)=NCCCN4CCc5ccccc5C4)ccc3n2)CC1`, 25.1 µM (active).
For `COc1ccc(NC(=O)c2cc(-c3ccco3)on2)c(OC)c1` the value was “inactive”; for `CCN(c1ccccc1)c1nc(=O)c2cccnc2s1`, “inactive”.
As for `CCCCCn1/c(=N/C(C)=O)c(C#N)cc2c(=O)n3ccccc3nc21`, the entry is “inactive”; as for `Cc1cc(C(=O)CCl)c(C)n1CCc1ccc(F)cc1`, 37.7 µM (active).
With `Cc1nc(NCC2CC2)c2nnn(Cc3ccccc3)c2n1`, the Potency result was “inactive”.
For `O=C1CCC(=O)N1c1nc2n(n1)C(c1ccccc1)C=C(c1ccc(Br)cc1)N2` (configuration not stated) the value was “inactive”; for `CC(C)C[C@H](NC(=O)c1[nH]cnc1C(=O)N[C@H](C)c1ccccc1)C(=O)OC(C)(C)C`, 39.8 µM (active); for `COc1ccc(-n2nc(C)c3onc(C)c3c2=O)cc1`, “inactive”.
As for `COc1ccccc1/C=C/C(=O)NCC(=O)N=Nc1c(O)[nH]c2ccccc12`, the entry is “inactive”; as for `Cc1csc(NC(=O)c2cc3c(s2)-c2ccccc2OC3)n1`, “inactive”; as for `COC(=O)c1ccc2nc(C3CCCCC3)c(CC(C)(C)C)n2c1`, 39.8 µM (active).
Take `COCCN1C=C(C(=O)OC)C(c2ccc(Cl)cc2)C(C(=O)OC)=C1`: the Potency entry was “inactive”.
As for `c1ccc(CN2CCN(CCCNc3ccc4nnc(-c5ccccc5)n4n3)CC2)cc1`, the figure is 22.4 µM (active); as for `O=C(CN1C(=O)NC2(CCCC2)C1=O)Oc1ccc2ccc(=O)oc2c1`, “inactive”.
Take `COc1ccc2sc(-c3ccccc3OC)c(-c3ccc(OCCN(C)C)cc3)c2c1`: the Potency is 39.8 µM (active).
`O=C(Nc1ccc(F)cc1)c1sc2cc(C(F)(F)F)cnc2c1-c1cccs1`: the Potency result is “inactive”.
For `N#Cc1c(N)n(CCNC(=O)c2ccccc2)c2nc3ccccc3nc12` the value was “inactive”; for `NC(=O)C1(N2CCCCC2)CCN(C(=O)c2cc(COc3c(F)cccc3F)on2)CC1`, “inactive”; for `CCn1cc(Cl)c(C(=O)Nc2cc(C(=O)OC)cc(C(=O)OC)c2)n1`, “inactive”.
As for `CC(C)(C)c1ccc(/N=C2\SCC(=O)N2Cc2cccs2)cc1`, the entry is “inactive”; as for `CCN(CC)CCCNC(=O)c1cc2c(-c3ccc(Cl)cc3)nn(C)c2s1`, 17.8 µM (active).
As for `CC1CCN(Cc2cc(=O)oc3cc(O)c(Cl)cc23)CC1`, the Potency entry was “inactive”.
